# Hits are enriched below; roughly 1.3% of the tested compounds scored in any of these assays.
# RTF Ca sens inh – cardiac RTF calcium sensitivity inhibitors, primary screen, biochemical, IANBD-TnC fluorescence, EC70 calcium. Troponin I, cardiac muscle (Homo sapiens) + Troponin T, cardiac muscle (Homo sapiens) + …. IANBD-labeled cardiac RTF, Ca2+ fluorescence. inhibition, % at 7.15 µM. actives 0.12% (n = 340,000). AID 493244, 2011;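 active = inhibition above the mean inhibition of all tested compounds plus 3 SD, cut at about 17% in these data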;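 also: assay run at fixed EC70 calcium of 1.6 mM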
# CRFBP-R2 block – antagonists of CRF-BP/CRF-R2 complex, primary screen, cell-based, HEK293, calcium dye fluorescence, uHTS. inhibition, % at 11.8 µM. actives 0.59% (n = 350,000). AID 588475, 2011. CRF-induced calcium fluorescence;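 active = inhibition of the ligand-induced calcium signal above about 50% at the single tested concentration, limit read from the data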
# cardiac RTF act – cardiac RTF calcium sensitivity activators, primary screen, biochemical, IANBD-TnC fluorescence, EC20 calcium. actives 0.24% (n = 340,000). activation, % at 7.2 µM. Troponin I, cardiac muscle (Homo sapiens) + Troponin T, cardiac muscle (Homo sapiens) + …. IANBD-labeled TnC RTF fluorescence at EC20 calcium; 0% EC20 calcium, 100% full calcium;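 active = activation above the mean over all tested compounds plus 3 SD, cut at about 30% in these data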;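 also: rise in fluorescence read as greater calcium sensitivity of cardiac thin filaments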
# CRFR2-BP ag – agonists of CRF-BP/CRF-R2 complex, primary screen, cell-based, HEK293, calcium dye fluorescence, uHTS; CRF-binding protein / CRF receptor 2 complex (human); calcium dye fluorescence (FLIPR); percent of saturating CRF peptide response; activation, % at 13.2 µM; actives 0.46% (n = 350,000); AID 588473, 2011;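 active = activation of at least 50%, plus an integration ratio under a set limit after plate pattern correction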;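 also: plate controls were neutral control wells without compound for no effect and CRF at EC100 for full effect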
# An asterisk follows results filed as active; . = not tested or not shown.
SMILES,RTF Ca sens inh,CRFBP-R2 block,cardiac RTF act,CRFR2-BP ag
COc1ccc(C(=O)O)cc1NC(=S)NC(=O)c1ccc(-c2ccc(Cl)cc2)o1,1,86*,-12,-2
COC(=O)NN1C(=O)C(c2ccccc2)=C(c2ccc(Cl)cc2)C1=O,-4,51*,2,-4
O=C(Cn1ncc2c([nH]c3ccccc32)c1=O)NCC1CCN(Cc2ccccc2F)CC1,-7,70*,0,0
CC1(C)CC(=O)C2=C(C1)OC(/N=C/N1CCCC1)=C(C#N)C2c1ccccc1 (stereo not given),-1,103*,-1,2
Cc1ccc(S(=O)(=O)Nc2ccc3ccccc3c2[N+](=O)[O-])cc1,1,90*,-6,-9
COc1ccc(NC(=O)c2ccccc2NC(=O)c2ccco2)c(OC)c1,1,-7,9,-2
CN1CCOCCOc2ccccc2OCCOCC1,-1,-8,0,2
O=C1C=C(O)c2c(O)cc(O)c(O)c2C1=O,31*,0,-44,7
Cc1ccc(N/C(N)=N/c2nc(C)cc(C)n2)cc1,-3,-48,-6,55*
CCN1CCN(c2ccc(S(=O)(=O)N3CCCCC3)cc2NC(=O)/C=C/c2cccc(OC)c2OC)CC1,3,106*,-5,-1
O=C(NC(CSC(=O)c1ccccc1)C(=O)O)OCc1ccccc1 (stereo not given),0,17,-2,-2
O=C(Nc1ccc(-n2cnnn2)cc1)c1cn2ccccc2n1,-6,-64,1,104*
Cn1c(SCC(=O)c2ccc3c(c2)OCCO3)nnc1C(F)(F)F,-4,111*,-5,-1
COC(=O)C1N[C@@H]([C@@H](NC(=O)COc2ccccc2)C(=O)NCc2ccc(OC)cc2)SC1(C)C (stereo not given in full),2,-5,-1,-3
O=C1CSC(c2cccc(F)c2)N1c1ccccc1 (stereo not given),-1,12,-3,0
O=C(CN1C(=O)c2ccccc2S1(=O)=O)Nc1cc(S(=O)(=O)N2CCCCC2)ccc1Cl,-4,-7,-3,1
COC(=O)/C=C1\SC(=Nc2ccc(Cl)c(Cl)c2)NC1=O,2,32,1,0
COC(=O)CCCC1=CC2=C(c3ccccc3)C(=O)C(C)(OC(=O)C3CCCC3)C(=O)C2=CN1CCc1ccccn1 (stereo not given),-4,57*,2,2
Nc1ccc(/C=C/C(=O)c2ccco2)cc1,-7,-72,6,81*
Cc1ccc(C)c(NC(=O)CCc2ccc(C)o2)c1,-3,15,-2,0
CC(=O)NCc1nc2ccccc2n1Cc1ccccc1F,-16,-11,-3,-2
CCOc1ccc(S(=O)(=O)Nc2ccc(C(=O)N3CCCC3)cc2)cc1,0,-2,1,-1
COc1cc(C(=O)Nc2ccc(Cl)c(C(F)(F)F)c2)cc(OC)c1OC,0,-39,33*,6
CC1(C)CSC(=NCc2ccccc2)N1C(=O)c1cccc([N+](=O)[O-])c1,-4,-95,0,273*
CCOC(=O)c1c(Cc2ccccc2)c[nH]c1C,-5,15,-3,-1
SMILES,RTF Ca sens inh,CRFBP-R2 block,cardiac RTF act,CRFR2-BP ag
CCCC1C2CN(C(C)C)CC=C2C(C#N)=C(N)C1(C#N)C#N (stereo not given),-52,-20,52*,38
N#C/C(=C\C=C\c1ccccc1)c1nc(-c2ccc3c(c2)OCO3)cs1,-24,-74,34*,65*
CS/C(=N\S(=O)(=O)c1ccc(N)cc1)NS(=O)(=O)c1cccs1,-5,-13,-3,2
COc1ccc(-c2cc(C(=O)NN)[nH]n2)cc1OC,3,-14,-2,1
COc1ccc(S(=O)(=O)N2CCOCC2)cc1C(=O)NCC(c1ccco1)N1CCCC1 (stereo not given),-2,4,-4,0
CN(C)c1ccc(/C=C/C(=O)c2ccc3c(c2)OCO3)cc1,-104,-88,92*,135*

# Screening data (PubChem BioAssay)
